# HP1b chromo inh: blocks HP1-beta chromodomain binding to methylated histone tails; AlphaScreen HP1-beta / biotin-H3K9me3 peptide binding; Potency, µM (series often up to 114 µM), usual class: inhibitors; 0.56% of 390,000 active; note: nearly all actives have a fitted effect of over 70% in size
#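 AlphaScreen: HP1-beta (50 nM) preformed 30 min with biotin-H3(1-18)K9me3 peptide (50 nM) in PBS pH 7.4, 0.01% Tween-20. Compound added for 30 min at RT, then streptavidin donor/nickel chelate acceptor beads (10 ug/mL) for 30 min.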
# G9a inh: blocks human histone lysine methyltransferase G9a; 8.8% of 350,000 active; Q96KQ7; G9a H3K9 monomethylation, AlphaScreen, 2 h; Potency, µM (highest dose often 102 µM), usual class: inhibitors; note: nearly all actives have a fitted effect of over 75% in size
#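 Chemiluminescent proximity detection of H3K9 monomethylation, read after 10 min bead incubation in the dark. Reaction: 20 nM G9a, 500 nM biotin-H3K9 peptide, 20 uM SAM cofactor, 2 h, room temperature, following 15 min enzyme-compound preincubation.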
# PLK1 PBD block: inhibitors of human PLK1 polo-box domain binding | P53350 | Plk1 PBD binding of FITC phosphopeptide, fluorescence polarization | Potency, µM, usual class: inhibitors | 2.8% of 360,000 active | AID 720504; note: series mostly up to about 57 µM; nearly all actives have a fitted effect of over 65% in size
# Sfp PPTase inh: blocks B. subtilis Sfp PPTase activity. Potency, µM, most hits filed as inhibitors. Biochemical Sfp PPTase activity, qHTS. 3.5% of 310,000 active. Q9F4F7;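 note: the enzyme is Sfp with the accession as filed and its product quenches rhodamine fluorescence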
#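 After 15 min at room temperature with compound, 15 nM Sfp received 5 uM rhodamine-CoA plus 12.5 uM BHQ-2-ybbR (50 mM Hepes pH 7.6, 10 mM MgCl2). Rate came from the fluorescence difference over 30 min, ex 525/em 598 nm.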
# JMJD2A Tudor: inhibitors of human JMJD2A Tudor domain | O75164 | AlphaScreen JMJD2A-Tudor / H3K4me3 peptide binding | Potency, µM (series often up to 114 µM), actives largely listed as inhibitors | 4.4% of 390,000 active | AID 504339; note: nearly all actives have a fitted effect of over 50% in size
# BAZ2B inh: inhibitors of human BAZ2B bromodomain; AlphaScreen BAZ2B-H3K14Ac peptide displacement; 4.4% of 360,000 active; AID 504333; Potency, µM (doses to about 114 µM), actives largely listed as inhibitors; Q9UIF8; note: nearly all actives have a fitted effect of over 60% in size
#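 Complex of BAZ2B and biotin-H3K14Ac (50 nM apiece) forms over 30 min at RT, then faces library compounds up to 110 uM for another 30 min; AlphaScreen beads added, 20 min dark incubation, luminescence read.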
# Numbers stand for hits; i = inactive; ? = inconclusive; nt = no result given; [ ] = another dose, or the depositor's remark. Sampled rows, rich in hits. Any-hit rate of the full collection: about 12%. Calls come from the whole dose curve; as a rule, active = well fitted curve in the direction sought with a large enough effect; inconclusive = small, poorly fitted or top-dose-only effect, or another doubt; inactive = no such curve, though single readings can be large; an effect the other way counts as inactive or inconclusive.
SMILES,HP1b chromo inh,G9a inh,PLK1 PBD block,Sfp PPTase inh,JMJD2A Tudor,BAZ2B inh
CCOc1ccc(N(CC)C(=O)COc2cc(=O)n(CC)c3ccccc23)cc1,i,i,26.7µM,i,i,i
Cc1ccccc1OCC(=O)OC(C)CN1CCN(C)CC1 (stereo not given),i,50µM,i,i,?,?
CN(CC(=O)NCCc1ccc(S(N)(=O)=O)cc1)Cc1c(F)cccc1Cl,i,50.1µM,i,i,i,i
Cc1cccc(N2CCN(CCCNc3ncnc4onc(-c5ccc(Cl)cc5)c34)CC2C)c1 (stereo not given),i,?,nt,nt,?,?
CN1CCN(CCCNC(=O)c2ccc3c(c2)N(Cc2ccccc2)CCS3)CC1,i,79µM,i,i,?,i
O=C(c1cccc([N+](=O)[O-])c1)N1CCN(S(=O)(=O)/C=C/c2ccccc2)CC1,i,8.91µM,i,nt,i,i
COc1ccccc1C(=O)Nc1cc(-c2ccc(C)cc2)no1,i,i,i,?,i,i
O=C(Cc1ccc(S(=O)(=O)N2CCOCC2)s1)NC1CCCCC1,i,12.6µM,i,nt,?,50.1µM
O=C1NC(=S)N/C1=C/c1cccc([N+](=O)[O-])c1,i,i,i,i,i,i
CCN(CC)S(=O)(=O)c1ccc(N2CCOCC2)c(NC(=O)C(=O)c2c(-c3ccccc3)cc3ccccn23)c1,i,35µM,i,i,i,i
O=C(/C=C/c1ccc(O)cc1)c1ccc(O)cc1O,i,i,i,i,i,i
COc1ccc(-n2c(Cc3cccn3C)nnc2SCC(=O)Nc2ccccc2F)cc1,i,50µM,i,i,?,?
OC(c1ccccc1)(c1nc(-c2cc3ccccc3o2)cs1)C(F)(F)F (stereo not given),nt,nt,i,nt,nt,nt
CN1CCN(Cc2c(O)ccc3occ(C(=O)c4ccccc4)c23)CC1,i,i,i,i,i,i
NCCC[C@@H](CC(=O)N[C@@H]1CCCC[C@H]1C(=O)N[C@H](CC(=O)N[C@@H](CCC(=O)O)CC(=O)O)Cc1ccccc1)NC(=O)C[C@H](Cc1ccccc1)NC(=O)[C@@H]1CCCC[C@H]1N,nt,nt,nt,i,nt,nt
COCCSc1ccccc1C(=O)NCCCn1ccnc1,i,?,?,44.7µM,?,i
COc1ccc2[nH]c(C)c(CCNC(=S)Nc3cc(C)ccc3C)c2c1,i,i,i,i,i,i
Cc1cc(C)c(Nc2nc3ccccc3n3c(C)nnc23)c(C)c1,i,i,nt,nt,i,i
O=c1c2ccccc2sn1-c1ccc(S(=O)(=O)N2CCCCC2)cc1,?,nt,1.3µM,nt,8.9µM,nt
CS(=O)(=O)Nc1cccc(-c2nc(-n3ccnc3)c3ccccc3n2)c1,nt,i[0.501 µM],nt,i,nt,nt
Nc1cccc2[nH]c(=O)c3ccccc3c12,i,nt,i,nt,i,nt
Cc1nn(-c2ccccc2)c(C)c1/C=N/n1c(-c2ccc(Cl)cc2)n[nH]c1=S,i,5.01µM,?,i,?,i
O=C(COc1cccc(Cl)c1)NNC(=S)Nc1ccccc1,?,7.1µM,24µM,i,i,i
Cc1nc2c3ccccc3nc(NNC(=O)CCC(=O)O)n2n1,i,?,nt,nt,i,i
Cc1[nH]c2ccccc2c1NC(=O)CN1CCN(Cc2ccc3c(c2)OCO3)CC1,nt,56µM,nt,i,nt,i
SMILES,HP1b chromo inh,G9a inh,PLK1 PBD block,Sfp PPTase inh,JMJD2A Tudor,BAZ2B inh
CC12CCC=CC1C(c1ccc(F)c(/C=C/c3ccccc3)c1)N(Cc1ccccc1)C2=O (stereo not given),i,nt,nt,?,i,nt
CC(=O)NC(NC(=S)Nc1ccc(C)cc1C)C(Cl)(Cl)Cl (stereo not given),i,45µM,?,i,i,i
COC(=O)[C@@]12C[C@@H](CC(=O)N3CCN(C(=O)c4ccco4)CC3)C(=O)N(Cc3ccc4c(c3)OCO4)C1=CCC(C)(C)C2,nt,nt,i,nt,nt,nt
CCOC(=O)c1c(NC(=O)C2C3C=CC(C3)C2C(=O)O)sc2c1CC(C)(C)OC2 (stereo not given),i,nt,21.2µM,i,?,i
Cc1cc(C)nc(SCC(=O)NC(=O)c2ccccc2O)n1,i,nt,i,nt,i,nt
Cc1cc2nc(-c3cccc(Cl)c3)c(Cc3ccccc3)n2c(C)c1Br,nt,nt,i,nt,nt,nt
O=C(c1ccncc1)N1CCC[C@@]2(CCN(c3ccncc3)C2)C1,nt,i[12.7 µM],nt,i,nt,nt
Cc1nc(C(F)(F)F)c(C(=O)N/N=C(\N)c2cccnc2)s1,i,i,i,?,28.2µM,79.4µM
COc1ccccc1S(=O)(=O)CC(O)COc1ccc(C#N)cc1 (stereo not given),i,i,i,i,i,i
CCN(CC)CCCNCC(=O)Nc1ccc(OC)c(Cl)c1,nt,8.9µM,nt,i,nt,50µM
CCn1c(SCC(=O)c2ccc(O)c(O)c2)nnc1-c1ccc(C)cc1,i,i[2.33 µM],i,i,28µM,?
COc1ccc(CCNC(=O)/C=C/c2ccc(S(=O)(=O)N3CCOCC3)cc2)cc1,i,i,i,nt,i,i
O=C(CSc1nnnn1C1CCCCC1)Nc1ccccc1N1CCOCC1,i,35µM,i,i,i,i
O=C(c1ccccc1F)N1CCN(c2cccc(C(F)(F)F)c2)CC1,i,i,i,i,i,i
N#Cc1c(N)sc(=S)c2c1CCN(Cc1ccccc1)C2,nt,?,nt,3.5µM,nt,79µM
c1ccc2c3c([nH]c2c1)-c1[nH]ncc1CC3,i,35.5µM,i,i,?,?
CC(=O)c1cccc(NC(=O)c2nc(-c3ccc(C)cc3)n3c2CCCCC3)c1,i,i,nt,nt,i,i
CCn1c(-c2cc3ccccc3cc2O)n[nH]c1=S,i,?,i,i,?,i
Cc1ccc(CN(Cc2cccnc2)C(=O)CN2C(=O)COc3ccccc32)o1,i,?,i,28µM,i,i
O=C(c1cccnc1)N1CCN(C(=O)c2ccco2)CC1,i,i,i,i,i,i
Nc1nc(-c2ccc3c(c2)CCCC3)c(CC(=O)O)s1,i,50.1µM,i,i,i,i
CSc1nc(NCc2ccccc2)c2c3c(sc2n1)CN(C)CC3,i,40µM,i,?,?,i
Cc1c(C(=O)N2CCOCC2)c(S(=O)(=O)Nc2ccccc2F)c(C)n1C,i,i,i,i,i,i
Cc1ccccc1NCC(=O)N/N=C\C=C\c1cccc([N+](=O)[O-])c1,i,?,i,i,50.1µM,?
N#CCCCS(=O)(=O)c1nnnn1-c1ccc(Br)cc1,nt,nt,nt,i,nt,nt
COc1ccc(-c2nn(-c3ccccc3)cc2/C=C/C(=O)N2CCN(c3ccccn3)CC2)cc1,i,?,i,i,i,i
CCOC(=O)C1CCCN(c2nc3c(S(=O)(=O)c4ccc(Br)cc4)nnn3c3ccsc23)C1 (stereo not given),i,i,nt,nt,89µM,i
CC1=C(C(N)=O)C(c2ccccc2F)n2nc(-c3ccc(Cl)cc3)nc2N1 (stereo not given),i,i,nt,nt,i,i
CC1=NN(c2ccc(C(=O)OC(C)C)cc2)C(=O)/C1=C\C=C\c1ccco1,?,4.5µM,i,?,18µM,4µM
Cc1cc(C)c2c(=O)n(CC(=O)NCCCN3CCN(c4ccccc4F)CC3)sc2n1,2.5µM,1.1µM,2.1µM,4.5µM,1µM,?
